The results in this text go back to ChEMBL document CHEMBL3988442, “University of Dundee, Small-Polar-MMV Screening Library” (2021).

For some of these results: Entries with a potency or affinity are not part of this list.

Holding throughout (set-up): scale not given: direction of the effect not stated beside the values
Experiment [1] deals with Protein translocase subunit SecA (Escherichia coli (strain K12)) (UniProt P10408). Nature of the experiment: Assay to Identify E. coli SecA ATPase Inhibitors. The format is functional. The conditions noted are these: 30 µM.
The target of experiment [2] is T1, Ubiquitin-activating enzyme e1, putative (Leishmania donovani (strain BPK282A1)) (UniProt E9BSI1).
T1 sequence (whole entry): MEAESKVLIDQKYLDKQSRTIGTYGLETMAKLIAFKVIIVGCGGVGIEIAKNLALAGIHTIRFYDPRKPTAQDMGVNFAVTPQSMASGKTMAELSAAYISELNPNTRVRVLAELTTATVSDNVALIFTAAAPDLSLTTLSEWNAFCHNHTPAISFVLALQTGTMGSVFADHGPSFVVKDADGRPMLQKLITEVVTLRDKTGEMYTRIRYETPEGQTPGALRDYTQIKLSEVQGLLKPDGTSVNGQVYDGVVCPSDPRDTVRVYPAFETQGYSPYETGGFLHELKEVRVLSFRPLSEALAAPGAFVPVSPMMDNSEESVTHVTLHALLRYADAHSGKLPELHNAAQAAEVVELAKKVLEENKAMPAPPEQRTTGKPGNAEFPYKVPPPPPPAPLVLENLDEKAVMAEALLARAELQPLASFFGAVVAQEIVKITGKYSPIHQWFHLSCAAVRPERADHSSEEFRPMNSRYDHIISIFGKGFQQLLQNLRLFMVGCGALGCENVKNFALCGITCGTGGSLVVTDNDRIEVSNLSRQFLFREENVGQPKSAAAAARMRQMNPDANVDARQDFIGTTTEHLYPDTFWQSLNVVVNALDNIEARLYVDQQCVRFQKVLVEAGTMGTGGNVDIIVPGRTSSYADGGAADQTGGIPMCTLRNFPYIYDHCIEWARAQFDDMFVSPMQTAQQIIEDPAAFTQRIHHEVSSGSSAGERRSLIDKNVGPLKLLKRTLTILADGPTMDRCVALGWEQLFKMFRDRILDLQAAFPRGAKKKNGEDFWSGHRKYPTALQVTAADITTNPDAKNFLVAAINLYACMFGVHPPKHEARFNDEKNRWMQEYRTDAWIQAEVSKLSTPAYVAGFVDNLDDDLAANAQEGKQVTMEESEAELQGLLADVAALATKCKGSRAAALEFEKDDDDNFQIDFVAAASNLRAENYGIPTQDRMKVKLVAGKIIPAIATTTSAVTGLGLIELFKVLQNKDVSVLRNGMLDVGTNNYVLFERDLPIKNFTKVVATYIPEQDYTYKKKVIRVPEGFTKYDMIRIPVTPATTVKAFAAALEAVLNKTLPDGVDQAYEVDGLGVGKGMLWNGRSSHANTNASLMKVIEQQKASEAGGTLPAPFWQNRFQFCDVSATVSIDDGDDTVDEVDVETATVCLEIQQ
Nature of the experiment: Leishmania donovani Ubiquitin Activating Enzyme (LdE1). It counts as functional. The conditions noted are these: 30 µM.

The target in experiment [3] is AMP-activated protein kinase, AMPK (Homo sapiens) (UniProt P54646+O43741+P54619+Q9UGJ0+Q9Y478+Q13131+Q9UGI9). Kind of experiment: AMP-dependent Kinase enzyme assay. An in vitro enzyme assay that detects ADP turnover that is directly proportional to AMPK activity. This uses naive AMPK that is activated during the assay with MK-8722. The format is functional. The conditions noted are these: 30 µM.

Experiment [4] concerns the target Sialic acid-binding Ig-like lectin 9 (Homo sapiens) (UniProt Q9Y336). Kind of experiment: Hs-Siglec9 ALPHAscreen SOP 20170721. The conditions noted are these: 10 µM. For orientation: In Alpha technology, singlet oxygen from a donor bead excites a nearby acceptor bead.
A further experiment deals with Trypanosoma cruzi. Nature of the experiment: Trypanosoma cruzi phosphomannomutase and mannose-1-phosphate guanylyltransferase assay. The format is functional. The conditions noted are these: 10 µM.
The target in experiment [5] is T2, Arginase-2, mitochondrial (Homo sapiens) (UniProt P78540).
T2 sequence (whole entry): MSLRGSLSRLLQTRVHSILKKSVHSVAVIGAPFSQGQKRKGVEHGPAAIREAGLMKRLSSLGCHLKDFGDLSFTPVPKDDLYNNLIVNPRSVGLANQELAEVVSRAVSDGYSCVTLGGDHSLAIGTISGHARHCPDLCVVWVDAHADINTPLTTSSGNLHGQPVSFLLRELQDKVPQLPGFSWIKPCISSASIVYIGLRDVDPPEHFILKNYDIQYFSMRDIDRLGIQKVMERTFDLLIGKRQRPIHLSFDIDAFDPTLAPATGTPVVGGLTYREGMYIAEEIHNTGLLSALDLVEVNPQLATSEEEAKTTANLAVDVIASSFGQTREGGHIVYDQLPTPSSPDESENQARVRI
Kind of experiment: in vitro enzyme assay to detect the production of urea directly proportional to the activity of Arginase II. Also: in the data most compounds retested in dose-response had high values. The conditions noted are these: 33.3 µM. The format is functional.

Experiment [6] concerns the target T3, Proteasome subunit beta (Trypanosoma cruzi) (UniProt O96673).
T3 sequence (whole entry): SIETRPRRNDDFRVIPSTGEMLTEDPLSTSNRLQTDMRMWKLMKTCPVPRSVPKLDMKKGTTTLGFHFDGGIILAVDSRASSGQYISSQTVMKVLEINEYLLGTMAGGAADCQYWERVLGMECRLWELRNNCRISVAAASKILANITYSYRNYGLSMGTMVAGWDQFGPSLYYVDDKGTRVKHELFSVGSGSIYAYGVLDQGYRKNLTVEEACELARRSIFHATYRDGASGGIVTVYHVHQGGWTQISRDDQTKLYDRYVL
Nature of the experiment: Trypanosoma cruzi proteasome chymotrypsin-like activity (TcProtChymo) assay. Also: in the data most compounds retested in dose-response had high values. The format is functional. The conditions noted are these: 9.37 µM.

For another experiment, the species on record is Homo sapiens. Nature of the experiment: To identify inhibition of the IFN signalling (Jak-Stat) pathway via expression of an eGFP reporter gene under the control of an IFN-stimulated response element (ISRE) containing MxA promoter. The format is functional. The conditions noted are these: 30 µM.
The target of experiment [7] is T4, Tyrosyl-tRNA synthetase, putative (Trypanosoma cruzi (strain CL Brener)) (UniProt Q4DSP6).
T4 sequence (whole entry): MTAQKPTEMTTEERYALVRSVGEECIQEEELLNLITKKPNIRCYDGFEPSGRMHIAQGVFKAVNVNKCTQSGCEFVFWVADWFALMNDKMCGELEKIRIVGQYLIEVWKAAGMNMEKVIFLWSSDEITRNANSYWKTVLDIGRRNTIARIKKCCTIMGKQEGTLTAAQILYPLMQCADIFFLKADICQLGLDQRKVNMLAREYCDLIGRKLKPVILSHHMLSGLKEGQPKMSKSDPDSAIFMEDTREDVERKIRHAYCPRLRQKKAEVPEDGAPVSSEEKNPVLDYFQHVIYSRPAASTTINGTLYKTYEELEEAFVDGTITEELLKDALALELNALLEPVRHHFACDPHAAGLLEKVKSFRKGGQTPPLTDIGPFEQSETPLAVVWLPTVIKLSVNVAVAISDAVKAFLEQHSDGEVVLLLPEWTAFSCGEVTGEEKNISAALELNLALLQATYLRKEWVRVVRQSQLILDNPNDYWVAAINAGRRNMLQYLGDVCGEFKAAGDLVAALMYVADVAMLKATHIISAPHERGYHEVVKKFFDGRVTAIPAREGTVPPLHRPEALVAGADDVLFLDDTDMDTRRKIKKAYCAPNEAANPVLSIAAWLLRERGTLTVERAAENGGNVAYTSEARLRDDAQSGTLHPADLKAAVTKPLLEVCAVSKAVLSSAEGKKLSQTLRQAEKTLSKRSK
Kind of experiment: Trypanosoma cruzi tyrosyl tRNA synthetase (TcYRS) _High Tyrosine SOP. Also: in the data most compounds retested in dose-response had high values. It counts as functional. The conditions noted are these: 30 µM.

Experiment [8] concerns the target T4, Tyrosyl-tRNA synthetase, putative (Trypanosoma cruzi (strain CL Brener)). Nature of the experiment: Trypanosoma cruzi tyrosyl tRNA synthetase (TcYRS) SOP. It counts as functional. The conditions noted are these: 30 µM.
Experiment [9] deals with Chromo domain-containing protein 1 (Saccharomyces cerevisiae (strain ATCC 204508 / S288c) (Baker's yeast)) (UniProt P32657). Kind of experiment: ScCHD-1 Enzyme Inhibition Assay. Also: in the data most compounds retested in dose-response had high values. The conditions noted are these: 30 µM. It counts as functional.
Chain of Chromo domain-containing protein 1 (Saccharomyces cerevisiae (strain ATCC 204508 / S288c) (Baker's yeast)) (P32657 whole entry, the tested form may be a part): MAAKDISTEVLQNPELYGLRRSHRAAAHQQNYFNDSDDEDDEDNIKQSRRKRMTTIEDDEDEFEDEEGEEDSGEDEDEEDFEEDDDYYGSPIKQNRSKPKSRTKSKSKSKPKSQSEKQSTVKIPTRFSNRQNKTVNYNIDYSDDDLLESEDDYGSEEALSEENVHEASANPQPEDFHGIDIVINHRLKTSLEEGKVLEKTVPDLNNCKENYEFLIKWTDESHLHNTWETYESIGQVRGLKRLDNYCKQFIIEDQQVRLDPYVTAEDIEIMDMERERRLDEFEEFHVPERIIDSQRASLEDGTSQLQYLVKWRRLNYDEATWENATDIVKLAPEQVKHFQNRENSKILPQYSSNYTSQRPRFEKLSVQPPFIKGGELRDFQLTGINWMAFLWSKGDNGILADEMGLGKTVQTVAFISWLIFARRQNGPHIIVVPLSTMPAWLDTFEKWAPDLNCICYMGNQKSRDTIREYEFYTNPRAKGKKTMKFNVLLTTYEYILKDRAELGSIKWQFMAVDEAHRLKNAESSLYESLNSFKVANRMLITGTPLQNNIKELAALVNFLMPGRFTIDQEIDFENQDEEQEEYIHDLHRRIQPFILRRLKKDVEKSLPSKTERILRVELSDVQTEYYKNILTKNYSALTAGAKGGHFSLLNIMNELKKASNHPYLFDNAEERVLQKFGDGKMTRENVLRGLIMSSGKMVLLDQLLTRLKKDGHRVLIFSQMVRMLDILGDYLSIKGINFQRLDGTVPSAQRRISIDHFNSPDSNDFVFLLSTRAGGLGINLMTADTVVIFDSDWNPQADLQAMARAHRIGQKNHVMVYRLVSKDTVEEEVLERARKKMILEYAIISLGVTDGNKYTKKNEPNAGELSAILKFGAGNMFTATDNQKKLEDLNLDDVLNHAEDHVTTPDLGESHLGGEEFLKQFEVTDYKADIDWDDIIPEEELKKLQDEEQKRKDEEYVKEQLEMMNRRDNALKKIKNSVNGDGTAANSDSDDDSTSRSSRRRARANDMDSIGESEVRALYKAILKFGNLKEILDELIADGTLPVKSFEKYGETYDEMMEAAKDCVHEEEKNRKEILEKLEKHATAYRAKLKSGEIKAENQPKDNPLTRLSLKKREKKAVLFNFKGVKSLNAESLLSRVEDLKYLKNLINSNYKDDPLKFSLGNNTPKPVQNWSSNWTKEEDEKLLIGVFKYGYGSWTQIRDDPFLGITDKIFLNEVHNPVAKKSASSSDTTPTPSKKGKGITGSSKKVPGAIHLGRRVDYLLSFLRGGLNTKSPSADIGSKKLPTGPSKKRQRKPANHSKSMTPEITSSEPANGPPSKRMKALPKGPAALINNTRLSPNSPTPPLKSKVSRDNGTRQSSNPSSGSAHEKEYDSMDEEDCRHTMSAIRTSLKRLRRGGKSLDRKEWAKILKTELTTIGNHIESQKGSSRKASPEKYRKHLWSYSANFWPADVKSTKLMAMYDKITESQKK

Chain of Protein translocase subunit SecA (Escherichia coli (strain K12)) (P10408 whole entry): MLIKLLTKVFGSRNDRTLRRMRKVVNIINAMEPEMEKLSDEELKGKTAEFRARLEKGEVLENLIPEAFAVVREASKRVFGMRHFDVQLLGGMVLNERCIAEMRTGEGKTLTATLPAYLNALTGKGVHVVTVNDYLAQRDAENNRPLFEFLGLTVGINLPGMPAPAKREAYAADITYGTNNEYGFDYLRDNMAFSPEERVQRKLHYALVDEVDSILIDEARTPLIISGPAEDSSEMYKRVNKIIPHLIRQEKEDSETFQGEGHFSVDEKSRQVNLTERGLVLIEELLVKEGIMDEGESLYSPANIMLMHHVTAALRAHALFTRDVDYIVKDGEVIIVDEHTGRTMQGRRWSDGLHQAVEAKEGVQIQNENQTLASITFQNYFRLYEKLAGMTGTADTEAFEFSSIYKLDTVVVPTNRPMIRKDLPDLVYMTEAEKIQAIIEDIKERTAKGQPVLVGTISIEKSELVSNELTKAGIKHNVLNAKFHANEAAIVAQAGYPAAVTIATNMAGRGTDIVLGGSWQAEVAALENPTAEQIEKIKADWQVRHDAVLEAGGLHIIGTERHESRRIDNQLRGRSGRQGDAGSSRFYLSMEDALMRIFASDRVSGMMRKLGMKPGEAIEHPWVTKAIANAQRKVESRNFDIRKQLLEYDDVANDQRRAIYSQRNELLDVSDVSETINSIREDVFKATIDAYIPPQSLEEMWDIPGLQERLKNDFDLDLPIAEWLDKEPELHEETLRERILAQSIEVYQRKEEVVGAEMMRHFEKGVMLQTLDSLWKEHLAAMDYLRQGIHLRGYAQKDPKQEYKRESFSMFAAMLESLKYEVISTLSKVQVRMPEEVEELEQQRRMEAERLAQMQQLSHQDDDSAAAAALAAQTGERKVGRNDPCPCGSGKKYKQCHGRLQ
Chain of Sialic acid-binding Ig-like lectin 9 (Homo sapiens) (Q9Y336 whole entry): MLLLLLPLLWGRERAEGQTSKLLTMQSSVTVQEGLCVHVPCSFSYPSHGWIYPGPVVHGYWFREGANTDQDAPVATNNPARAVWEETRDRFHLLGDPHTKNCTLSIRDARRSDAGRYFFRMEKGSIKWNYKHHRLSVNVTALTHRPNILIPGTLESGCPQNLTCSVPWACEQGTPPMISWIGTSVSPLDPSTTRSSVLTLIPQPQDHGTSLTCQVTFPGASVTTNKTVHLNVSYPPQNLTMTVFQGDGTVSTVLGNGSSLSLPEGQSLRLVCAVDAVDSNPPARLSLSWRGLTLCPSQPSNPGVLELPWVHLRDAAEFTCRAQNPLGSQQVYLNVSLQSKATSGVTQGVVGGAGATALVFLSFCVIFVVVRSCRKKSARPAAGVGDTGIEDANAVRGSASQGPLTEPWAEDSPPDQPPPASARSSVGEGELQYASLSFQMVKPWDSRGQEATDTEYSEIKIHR

Take `Cc1nc(O)c2nnn(C[C@H]3CCCN3C(=O)CCC3CCCC3)c2n1`: the Percent Effect in [1] is -1.52%; in experiment [2], -4.05%; in experiment [3] it was 9.5%; in [4], -1.58%; with Trypanosoma cruzi, -1.78%; in experiment [5], -1.62%. Also, the Percent Effect in experiment [6] is 2.5%; in the experiment listed under Homo sapiens, -0.726%; in [7], -1.07%; in experiment [8] it was -1.3%; in experiment [9], 13.7%.
`CC(=O)N1CCN(c2cc(-c3ccccc3)nc3c(C)c(C)nn23)CC1`: the Percent Effect in [1] was -6.15%; in experiment [2], -11%; in experiment [3], -6.13%; in [4], 6.66%; with Trypanosoma cruzi, 4.96%; in experiment [5], 2.4%. Further, the Percent Effect is 16.2% in experiment [6]; 4.69% in the experiment listed under Homo sapiens; 7.29% in experiment [7]; 8.64% in experiment [8]; -7.72% in experiment [9].
In the case of `Cc1nccn1C1CCCN(C(=O)C2=NN(C)C(=O)CC2)C1` (stereo not drawn), the Percent Effect in experiment [1] is -0.962%; in [2], 18.9%; in experiment [3] it was 2.88%; in experiment [4], -10.1%; with Trypanosoma cruzi, -3.68%; in experiment [5] it was -4.81%. The Percent Effect in experiment [6] was 20.9%; in the experiment filed under Homo sapiens it was 23.8%; in [7] it was 4.43%; in experiment [8], 6.17%; in [9], -3.99%.
As to `CCO[C@@H]1CO[C@@]2(CCCN(C(=O)c3ccc(OC)c(F)c3)C2)C1`, the Percent Effect is -3.5% in experiment [1]; 10.4% in [2]; 6.36% in experiment [3]; -0.114% in experiment [4]; -3.06% with Trypanosoma cruzi; 11% in [5]. The Percent Effect in experiment [6] was 16.5%; in the experiment listed under Homo sapiens it was 6.86%; in experiment [7] it was 11.6%; in experiment [8] it was 8.97%; in [9], -7.2%.
For `Cc1nc(C(=O)N2CCCC(n3cncn3)C2)cs1` (stereo not drawn), the Percent Effect is -1.23% in experiment [1]; -1.27% in experiment [2]; 3.74% in experiment [3]; 3.18% in [4]; -0.718% in the experiment on Trypanosoma cruzi; 2.8% in experiment [5]. For the same molecule, the Percent Effect in experiment [6] is 4.63%; in the experiment filed under Homo sapiens it was -1.7%; in experiment [7], -38.5%; in [8], 5.06%; in [9], 0.874%.
With `CC(C)c1nnc2n1CCN(Cc1csc(CC(=O)N(C)C)n1)C2`, the Percent Effect in experiment [1] is 2.63%; in experiment [2], 18.4%; in experiment [3] it was 10.8%; in [4], 3.17%; with Trypanosoma cruzi, -4.7%; in experiment [5], -4.6%. Further, the Percent Effect was 11.5% in experiment [6]; 34.2% in the experiment filed under Homo sapiens; -0.49% in [7]; 7.32% in experiment [8]; -15% in experiment [9].
As to `CSCCCN1CC[C@@H](NC(=O)c2cnccn2)[C@H](O)C1`, the Percent Effect in experiment [1] is -3.48%; in experiment [2], 5.41%; in experiment [3], -0.599%; in experiment [4] it was 6.12%; in the experiment on Trypanosoma cruzi it was 3.09%; in experiment [5] it was -1.43%. For the same molecule, the Percent Effect came out at 11.6% in experiment [6]; 5.1% in the experiment filed under Homo sapiens; 8.99% in experiment [7]; 19.5% in experiment [8]; 1.39% in [9].
As to `CCCn1nc(C)c(CNC(=O)C2COc3c(cccc3OC)C2)c1C` (stereo not drawn), the Percent Effect in [1] was -3.57%; in [2] it was 2.74%; in [3], -2.55%; in experiment [4], 6.74%; in the experiment with Trypanosoma cruzi, 1.19%; in experiment [5], -5.59%. Moreover, the Percent Effect in experiment [6] is 15.5%; in the experiment listed under Homo sapiens, 10.2%; in experiment [7], 6.25%; in experiment [8], 16.1%; in experiment [9] it was -3.25%.
